PubChem BioAssay (NCATS)
Records with an inconclusive call do not appear. Calls of active or inactive are those of the source. Unless noted, the call rests on the fitted dose curve; in most records, active means well fitted curve in the direction sought with a large enough effect; inconclusive means small, poorly fitted or top-dose-only effect, or another doubt; inactive means no such curve, though single readings can be large; an effect the other way counts as inactive or inconclusive.

Tests used:
[1] = NS1 protein of Zika virus - qHTS assay to identify small molecule inhibitors in human HEK 293 cells (AID 1347053); further: series mostly up to about 46 µM; nearly all actives have a fitted effect of over 55% in size
Outline: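 HEK 293; 20 h pre-culture, 37 C/5% CO2; cpd 1 h pre-infection; ZIKV MR766, MOI = 0.5, 24 h, 37 C; TR-FRET NS1 readout (two anti-NS1 Abs); norm. to no-virus vs infected.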

[2] = qHTS for Inhibitors of the Functional Ribonucleoprotein Complex (vRNP) of Lassa (LASV) Arenavirus: LASV Primary Screen - GLuc reporter signal (AID 1347082; calls by dose curve; tested in HEK293 reporter line; further: series mostly up to about 57 µM; nearly all actives have a fitted effect of over 60% in size)
[3] = qHTS for Inhibitors of the Functional Ribonucleoprotein Complex (vRNP) of Lassa (LASV) Arenavirus: Viability assay - alamar blue signal for LASV Primary Screen (AID 1347083; calls by dose curve; tested in HEK293 reporter line; further: series mostly up to about 57 µM; nearly all actives have a fitted effect of over 80% in size)
[4] = qHTS for Inhibitors of the Functional Ribonucleoprotein Complex (vRNP) of Lymphocytic Choriomeningitis Arenaviruses (LCMV): Viability assay - alamar blue signal for LCMV Primary Screen (AID 1347085; calls by dose curve; tested in HEK293 reporter line; further: series mostly up to about 57 µM; nearly all actives have a fitted effect of over 80% in size)
[5] = molecular target: Nucleoprotein (Lymphocytic choriomeningitis virus (strain Armstrong)) (UniProt P09992); assay: qHTS for Inhibitors of the Functional Ribonucleoprotein Complex (vRNP) of Lymphocytic Choriomeningitis Arenaviruses (LCMV): LCMV Primary Screen - GLuc reporter signal (AID 1347086; calls by dose curve; further: series mostly up to about 57 µM; nearly all actives have a fitted effect of over 70% in size)
[6] = qHTS of pediatric cancer cell lines to identify multiple opportunities for drug repurposing: Primary screen for TC32 cells (AID 1347089); further: nearly all actives have a fitted effect of over 60% in size
Outline: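 Luminescent ATP read-out (CellTiter-Glo) of metabolically active TC32 cells after 48 h exposure. Concentration-response curves came from 11-point (MIPE, 0.78 nM–46 µM) or 8-point (NPC, 0.59 nM–46 µM) primary titrations; follow-up used 11 points.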

[7] = qHTS of pediatric cancer cell lines to identify multiple opportunities for drug repurposing: Primary screen for DAOY cells (AID 1347090); further: series mostly up to about 46 µM; nearly all actives have a fitted effect of over 55% in size
Outline: (§1)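 Eight- or eleven-point concentration series, 48 h treatment at 37 degrees C in growth media; readout CellTiter-Glo luminescence. Potency and efficacy were taken from the concentration-response curves.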

[8] = qHTS of pediatric cancer cell lines to identify multiple opportunities for drug repurposing: Primary screen for SJ-GBM2 cells (AID 1347091)
Outline: as §1

[9] = qHTS of pediatric cancer cell lines to identify multiple opportunities for drug repurposing: Primary screen for A673 cells (AID 1347092); further: nearly all actives have a fitted effect of over 45% in size
Outline: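 Cell viability of A673 measured by CellTiter-Glo ATP luminescence after 48 hours compound exposure. Dilution series spanned 0.78 nM to 46 µM (MIPE, 11-point) or 0.59 nM to 46 µM (NPC, 8-point); bortezomib 2.3 uM positive control.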

[10] = qHTS of pediatric cancer cell lines to identify multiple opportunities for drug repurposing: Primary screen for SK-N-MC cells (AID 1347093); further: series mostly up to about 46 µM
Outline: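 Metabolically active cells were quantified by ATP-dependent luminescence (CellTiter-Glo, 15 min at room temperature) following 48 h treatment. Cells had been plated at 500-1,000 per well and settled for 5 h beforehand.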

[11] = qHTS of pediatric cancer cell lines to identify multiple opportunities for drug repurposing: Primary screen for BT-37 cells (AID 1347094); further: series mostly up to about 57 µM
Outline: (§2)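 Luminescence from CellTiter-Glo served as readout of metabolically active cells after 48 h compound exposure. Titrations: MIPE 11-point, from 0.78 nM; NPC 8-point, from 0.59 nM (final). Concentration-response curves came straight from the primary screen.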

[12] = qHTS of pediatric cancer cell lines to identify multiple opportunities for drug repurposing: Primary screen for NB-EBc1 cells (AID 1347095)
Outline: as §2

[13] = qHTS of pediatric cancer cell lines to identify multiple opportunities for drug repurposing: Primary screen for U-2 OS cells (AID 1347096); further: nearly all actives have a fitted effect of over 50% in size
Outline: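 Cells (500-1,000/well) in growth media were settled 5 h at 37 degrees C, then given compounds for 48 h. Viability was read as CellTiter-Glo luminescence. Primary runs used MIPE at 11 points (0.78 nM-46 µM) and NPC at 8 points (0.59 nM-46 µM); follow-ups used 11 points.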

[14] = qHTS of pediatric cancer cell lines to identify multiple opportunities for drug repurposing: Primary screen for Saos-2 cells (AID 1347097); further: nearly all actives have a fitted effect of over 40% in size
Outline: as §2

[15] = molecular target: Atrial natriuretic peptide receptor 1 (Homo sapiens) (UniProt P16066); assay: Natriuretic polypeptide receptor (hNpr1) antagonism - Pilot screen (AID 1347049; calls by dose curve;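 further: agonist-evoked cGMP luminescence read 20 min after hNppA addition; series mostly up to about 58 µM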)
Outline: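 HEK293 cells co-expressing hNpr1 and the GloSensor pGS-40F cGMP luciferase sensor were preloaded with 2% GloSensor reagent for 2 h. Compounds were added for 30 min at room temperature, then cells were stimulated with 0.1 nM hNppA for 20 min before luminescence readout.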

[16] = molecular target: Atrial natriuretic peptide receptor 2 (Homo sapiens) (UniProt P20594); assay: Natriuretic polypeptide receptor (hNpr2) antagonism - Pilot subtype selectivity assay (AID 1347050; calls by dose curve)
Outline: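 cGMP-sensor HEK293/hNpr2 cells; 2% GloSensor reagent 2 h RT; compounds 30 min; baseline luminescence read; 1 nM hNppC agonist 20 min RT; final luminescence read by CCD camera. Antagonism = reduced post-agonist signal.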

[17] = molecular target: T1, Tyrosine-protein phosphatase non-receptor type substrate 1 (Homo sapiens) + Leukocyte surface antigen CD47 (Homo sapiens) (UniProt P78324+Q08722); assay: CD47-SIRPalpha protein protein interaction - LANCE assay qHTS validation (AID 1347057; active means well fitted curve in the direction sought with a large enough effect in the signal ratio, with a control signal flat, not every such curve was filed as active; the % refers to the signal ratio; further: series mostly up to about 38 µM)
Outline: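 First, His-tagged CD47 and Eu-labelled anti-His antibody met the compound for 30 min; next, site-specifically biotinylated SIRPalpha was added for 30 min; finally streptavidin-APC was added before reading the TR-FRET ratio.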

[18] = molecular target: T1, Tyrosine-protein phosphatase non-receptor type substrate 1 (Homo sapiens) + Leukocyte surface antigen CD47 (Homo sapiens); assay: CD47-SIRPalpha protein protein interaction - HTRF assay qHTS validation (AID 1347058; active means well fitted curve in the direction sought with a large enough effect in the signal ratio, not every such curve was filed as active; the % refers to the signal ratio; further: series mostly up to about 38 µM)
Outline: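 TR-FRET read (Ch1/Ch2 ratio) of soluble extracellular CD47 and Avi-biotinylated SIRPalpha domains in PBS pH 7.4 with 0.05% IGEPAL; 7-point compound titration. Sequential 30 min room-temperature steps; non-biotinylated SIRPalpha as control inhibitor.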

[19] = molecular target: T1, Tyrosine-protein phosphatase non-receptor type substrate 1 (Homo sapiens) + Leukocyte surface antigen CD47 (Homo sapiens); assay: CD47-SIRPalpha protein protein interaction - Alpha assay qHTS validation (AID 1347059);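 further: bead proximity luminescence from CD47 binding SIRPalpha after compound preincubation with SIRPalpha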
Outline: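 Soluble extracellular domains: Avi-tag biotinylated SIRPalpha (25 nM) preincubated 30 min RT with compound, then 6His-CD47 (12.5 nM) 30 min; Ni-NTA acceptor and streptavidin donor beads (10 ug/mL) 30 min, AlphaScreen read. PBS pH 7.4, 0.05% IGEPAL.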

[20] = molecular target: Parathyroid hormone/parathyroid hormone-related peptide receptor (Homo sapiens) (UniProt Q03431); assay: qHTS for PTHR1 Agonists: Optimization Screen against the NCGC LOPAC library (AID 1347079);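 further: GloSensor cAMP luminescence in HEK-293 GP2 cells expressing human PTHR1 with IBMX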
Outline: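 Agonist readout: GloSensor cAMP luminescence, read after 15 min at room temperature. HEK-293-derived GP2 line carries PTHR1; compounds tested as a titration for 1 hr at 37C in presence of IBMX. M-PTH (1-15) served as control.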

Measured: Potency

Nucleoprotein (Lymphocytic choriomeningitis virus (strain Armstrong)), sequence (P09992 whole entry, looked up): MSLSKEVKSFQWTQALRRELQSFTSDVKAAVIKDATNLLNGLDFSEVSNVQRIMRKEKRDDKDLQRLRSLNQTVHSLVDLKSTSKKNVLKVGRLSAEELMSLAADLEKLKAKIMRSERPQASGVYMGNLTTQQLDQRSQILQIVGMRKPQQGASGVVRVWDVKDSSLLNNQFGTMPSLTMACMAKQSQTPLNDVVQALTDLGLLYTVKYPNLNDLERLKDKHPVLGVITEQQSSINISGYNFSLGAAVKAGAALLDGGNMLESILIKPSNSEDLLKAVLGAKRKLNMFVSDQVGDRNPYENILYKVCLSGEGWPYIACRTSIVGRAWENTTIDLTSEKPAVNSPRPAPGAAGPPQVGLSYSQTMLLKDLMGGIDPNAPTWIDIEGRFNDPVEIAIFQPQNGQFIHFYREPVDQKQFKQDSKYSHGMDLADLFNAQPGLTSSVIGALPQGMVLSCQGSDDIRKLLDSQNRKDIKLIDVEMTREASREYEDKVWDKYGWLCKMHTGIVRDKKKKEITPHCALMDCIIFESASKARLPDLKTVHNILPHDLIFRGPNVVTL
T1 sequence (P78324 whole entry, looked up): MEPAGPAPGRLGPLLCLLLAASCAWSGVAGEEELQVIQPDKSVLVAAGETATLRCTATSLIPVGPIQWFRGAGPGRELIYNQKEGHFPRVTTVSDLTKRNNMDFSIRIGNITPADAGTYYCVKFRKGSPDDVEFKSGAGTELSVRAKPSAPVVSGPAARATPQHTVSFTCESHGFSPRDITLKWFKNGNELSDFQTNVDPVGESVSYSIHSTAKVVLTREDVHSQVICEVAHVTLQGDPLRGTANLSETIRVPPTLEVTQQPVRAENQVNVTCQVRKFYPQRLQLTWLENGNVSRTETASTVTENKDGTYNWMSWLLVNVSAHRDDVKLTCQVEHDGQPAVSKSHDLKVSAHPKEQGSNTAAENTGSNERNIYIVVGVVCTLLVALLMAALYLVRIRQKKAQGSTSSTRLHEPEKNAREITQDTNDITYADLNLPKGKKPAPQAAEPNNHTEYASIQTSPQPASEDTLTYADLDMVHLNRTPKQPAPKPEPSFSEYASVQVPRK
T1 sequence (Q08722 whole entry, looked up): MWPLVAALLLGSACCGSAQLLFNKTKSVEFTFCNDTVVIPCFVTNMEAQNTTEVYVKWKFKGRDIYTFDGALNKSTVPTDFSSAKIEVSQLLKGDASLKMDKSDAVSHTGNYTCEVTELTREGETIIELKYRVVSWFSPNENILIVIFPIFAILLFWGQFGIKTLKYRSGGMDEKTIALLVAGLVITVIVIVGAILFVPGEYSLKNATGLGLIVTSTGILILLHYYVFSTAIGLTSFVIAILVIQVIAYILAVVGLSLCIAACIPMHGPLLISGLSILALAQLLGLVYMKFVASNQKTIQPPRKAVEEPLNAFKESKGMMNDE
Atrial natriuretic peptide receptor 1 (Homo sapiens), sequence (P16066 whole entry, looked up): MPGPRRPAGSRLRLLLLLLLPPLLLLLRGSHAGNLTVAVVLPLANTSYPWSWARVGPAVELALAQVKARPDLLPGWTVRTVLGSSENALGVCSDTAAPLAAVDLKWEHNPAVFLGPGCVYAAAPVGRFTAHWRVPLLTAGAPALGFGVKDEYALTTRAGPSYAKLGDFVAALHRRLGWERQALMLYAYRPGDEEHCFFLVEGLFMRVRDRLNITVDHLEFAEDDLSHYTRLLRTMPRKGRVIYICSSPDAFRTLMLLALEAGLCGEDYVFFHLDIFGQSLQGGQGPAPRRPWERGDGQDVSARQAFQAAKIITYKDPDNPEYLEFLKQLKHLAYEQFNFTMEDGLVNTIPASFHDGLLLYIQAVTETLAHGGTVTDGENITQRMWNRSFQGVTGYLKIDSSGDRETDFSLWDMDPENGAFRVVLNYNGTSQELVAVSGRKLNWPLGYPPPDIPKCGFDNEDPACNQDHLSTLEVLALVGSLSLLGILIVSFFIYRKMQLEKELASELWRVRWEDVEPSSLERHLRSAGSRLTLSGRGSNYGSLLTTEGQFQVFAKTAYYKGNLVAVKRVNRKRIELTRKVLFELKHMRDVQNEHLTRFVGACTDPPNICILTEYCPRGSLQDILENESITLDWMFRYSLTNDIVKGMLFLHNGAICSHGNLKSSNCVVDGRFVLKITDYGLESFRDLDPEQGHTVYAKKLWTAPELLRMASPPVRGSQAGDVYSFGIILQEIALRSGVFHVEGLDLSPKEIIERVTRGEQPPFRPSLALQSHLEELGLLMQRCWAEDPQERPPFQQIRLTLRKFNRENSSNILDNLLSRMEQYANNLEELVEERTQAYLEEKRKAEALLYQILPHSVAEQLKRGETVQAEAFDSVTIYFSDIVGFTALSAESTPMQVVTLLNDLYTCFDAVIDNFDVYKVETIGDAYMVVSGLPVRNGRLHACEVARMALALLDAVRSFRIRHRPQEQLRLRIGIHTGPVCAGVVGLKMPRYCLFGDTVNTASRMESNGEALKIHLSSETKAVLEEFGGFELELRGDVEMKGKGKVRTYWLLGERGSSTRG
Atrial natriuretic peptide receptor 2 (Homo sapiens), sequence (P20594 whole entry, looked up): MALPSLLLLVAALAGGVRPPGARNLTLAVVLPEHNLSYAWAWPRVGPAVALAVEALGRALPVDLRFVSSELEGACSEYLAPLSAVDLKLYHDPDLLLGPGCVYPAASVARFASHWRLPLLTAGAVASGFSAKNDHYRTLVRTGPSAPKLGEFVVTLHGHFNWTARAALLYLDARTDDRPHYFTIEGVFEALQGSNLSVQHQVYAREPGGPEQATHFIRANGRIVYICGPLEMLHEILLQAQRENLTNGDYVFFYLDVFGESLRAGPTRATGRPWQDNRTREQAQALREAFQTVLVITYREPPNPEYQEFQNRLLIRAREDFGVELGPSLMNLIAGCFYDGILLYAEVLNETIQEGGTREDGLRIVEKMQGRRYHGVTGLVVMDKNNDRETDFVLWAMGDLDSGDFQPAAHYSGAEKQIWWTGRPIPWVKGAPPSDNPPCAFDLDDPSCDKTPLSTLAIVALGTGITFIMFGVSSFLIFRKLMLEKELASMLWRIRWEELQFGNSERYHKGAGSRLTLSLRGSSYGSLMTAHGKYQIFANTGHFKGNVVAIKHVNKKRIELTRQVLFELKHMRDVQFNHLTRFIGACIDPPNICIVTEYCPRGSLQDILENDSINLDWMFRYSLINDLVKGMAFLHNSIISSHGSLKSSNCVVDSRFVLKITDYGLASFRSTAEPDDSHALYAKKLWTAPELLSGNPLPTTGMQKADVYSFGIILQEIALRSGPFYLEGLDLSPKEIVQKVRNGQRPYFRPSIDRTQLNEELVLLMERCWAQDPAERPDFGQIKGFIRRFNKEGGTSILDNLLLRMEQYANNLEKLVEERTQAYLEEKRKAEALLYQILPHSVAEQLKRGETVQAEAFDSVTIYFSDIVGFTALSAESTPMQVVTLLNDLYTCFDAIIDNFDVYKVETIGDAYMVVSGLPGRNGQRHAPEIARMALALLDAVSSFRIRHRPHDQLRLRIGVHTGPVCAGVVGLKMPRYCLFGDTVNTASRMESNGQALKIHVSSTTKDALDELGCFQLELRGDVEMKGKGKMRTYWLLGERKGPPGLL
Parathyroid hormone/parathyroid hormone-related peptide receptor (Homo sapiens), sequence (Q03431 whole entry, looked up): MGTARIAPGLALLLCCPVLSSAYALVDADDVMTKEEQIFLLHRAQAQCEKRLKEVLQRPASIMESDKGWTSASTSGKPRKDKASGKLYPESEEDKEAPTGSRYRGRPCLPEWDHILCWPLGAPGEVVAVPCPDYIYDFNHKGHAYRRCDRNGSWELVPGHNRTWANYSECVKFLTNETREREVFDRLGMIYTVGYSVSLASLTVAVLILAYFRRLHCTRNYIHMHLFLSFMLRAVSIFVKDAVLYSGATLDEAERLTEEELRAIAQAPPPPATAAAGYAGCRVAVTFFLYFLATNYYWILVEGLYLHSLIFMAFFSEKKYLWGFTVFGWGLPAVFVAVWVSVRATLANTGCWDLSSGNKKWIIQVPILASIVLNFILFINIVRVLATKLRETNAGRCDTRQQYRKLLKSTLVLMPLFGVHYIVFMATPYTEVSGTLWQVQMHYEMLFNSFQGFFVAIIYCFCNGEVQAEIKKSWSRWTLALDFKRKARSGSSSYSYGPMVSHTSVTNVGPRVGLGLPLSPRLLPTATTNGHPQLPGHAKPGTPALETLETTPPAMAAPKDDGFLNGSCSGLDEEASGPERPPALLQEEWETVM

Oc1c(Br)cc(Br)cc1Br
not listed: [15] | [16] | [17] | [18] | [19] | [20]
inactive: all other assays above

CCN(Cc1ccc(Cl)nc1)/C(=C/[N+](=O)[O-])NC
not listed: [15] | [16] | [17] | [18] | [19] | [20]
inactive: all other assays above

CCOC(=O)NC(O)C(Cl)(Cl)Cl (stereo unspecified)
not listed: [14] | [15] | [16] | [17] | [18] | [19] | [20]
inactive: all other assays above

O=C(CBr)Nc1ccc(Cl)cc1C(=O)c1ccccc1F
not listed: [15] | [16] | [17] | [18] | [19] | [20]
inactive: all other assays above

CCNc1nc(Cl)nc(NCC)n1
not listed: [14] | [15] | [16] | [17] | [18] | [19] | [20]
inactive: all other assays above

CC1=C2[C@H]3OC(=O)[C@@H](C)[C@@H]3CC[C@@]2(C)C=CC1=O
not listed: [14] | [15] | [16] | [17] | [18] | [19] | [20]
inactive: all other assays above

ClC1=C(Cl)C2(Cl)C(CBr)CC1(Cl)C2(Cl)Cl (stereo unspecified)
not listed: [15] | [16] | [17] | [18] | [19] | [20]
inactive: all other assays above

CCCC(C)C1(CC)C(=O)N=C(S)NC1=O (stereo unspecified)
not listed: [15] | [16] | [17] | [18] | [19] | [20]
inactive: all other assays above

CCC1(c2cccc(O)c2)CCCCN(C)C1 (stereo unspecified)
not listed: [14] | [15] | [16] | [17] | [18] | [19] | [20]
inactive: all other assays above

OC(O)C(Cl)(Cl)Cl
not listed: [15] | [16] | [17] | [18] | [19] | [20]
inactive: all other assays above

CC(C)C(Br)C(=O)NC(N)=O (stereo unspecified)
not listed: [15] | [16] | [17] | [18] | [19] | [20]
inactive: all other assays above

O=C(CCCN1CCC(n2c(=O)[nH]c3ccccc32)CC1)c1ccc(F)cc1
not listed: [15] | [16] | [17] | [18] | [19] | [20]
inactive: all other assays above

CC(C)NCC(O)c1ccc(N)c(C#N)c1 (stereo unspecified)
not listed: [15] | [16] | [17] | [18] | [19] | [20]
inactive: all other assays above

Clc1ccc(CO/N=C(\Cn2ccnc2)c2ccc(Cl)cc2Cl)c(Cl)c1
inactive: [1] | [2] | [3] | [4] | [5]

Cc1nnc2n1-c1sc(CCC(=O)N3CCOCC3)cc1C(c1ccccc1Cl)=NC2
not listed: [15] | [16] | [17] | [18] | [19] | [20]
inactive: all other assays above

CCOC(=O)NC(C)(C)Cc1ccc(Cl)cc1
not listed: [14] | [15] | [16] | [17] | [18] | [19] | [20]
inactive: all other assays above

CCOC(=O)c1ncn2c1CN(C)C(=O)c1c(I)cccc1-2
not listed: [15] | [16] | [17] | [18] | [19] | [20]
inactive: all other assays above

COC(=O)C1=CCCN(C)C1
not listed: [10] | [11]
inactive: all other assays above

CCN1CCCC1CNC(=O)C(O)(c1ccccc1)c1ccccc1 (stereo unspecified)
not listed: [15] | [16] | [17] | [18] | [19] | [20]
inactive: all other assays above
